This note sets out measurements from the supplement of paper PMC11628255, “Interference of metal ions on the bioluminescent signal of firefly, Renilla, and NanoLuc luciferases in high-throughput screening assays” (Frontiers in Chemistry, 2024).

This assay concerns firefly luciferase (FLuc). Briefly: residual bioluminescent signal relative to negative (DMSO) control; higher = less interference (more residual luciferase signal). The protocol: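 Purified luciferase (FLuc 10 nM + 10 uM D-luciferin; NLuc 10 pM + 10 uM furimazine; RLuc 50 pM + 2 uM coelenterazine) in 384-well plates; metal salt pre-incubated with enzyme 10 min at RT, substrate added and luminescence read after 10 min. Signal normalised to plate DMSO negative control (% N_VALUE = x/mean neg *100); triplicate wells at 0.01, 1 and 5 mM salt.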

The mark [1] stands for this setting: metal salt concentration 0.01 mM, HEPES conditions (100 mM HEPES, 5 mM MgSO4, 10 uM ATP, pH 7.5).
[2] abbreviates: metal salt concentration 0.01 mM, screening conditions (0.5 mM Tris, 50 mM glycine, 0.5 mM EDTA, 5 mM MgSO4, 10 uM ATP, pH 7.6).
Where [3] appears, read: metal salt concentration 1 mM, HEPES conditions (100 mM HEPES, 5 mM MgSO4, 10 uM ATP, pH 7.5).
Setting [4] is: metal salt concentration 1 mM, screening conditions (0.5 mM Tris, 50 mM glycine, 0.5 mM EDTA, 5 mM MgSO4, 10 uM ATP, pH 7.6).
The mark [5] stands for this setting: metal salt concentration 5 mM, HEPES conditions (100 mM HEPES, 5 mM MgSO4, 10 uM ATP, pH 7.5).
[6] abbreviates: metal salt concentration 5 mM, screening conditions (0.5 mM Tris, 50 mM glycine, 0.5 mM EDTA, 5 mM MgSO4, 10 uM ATP, pH 7.6).

± gives the standard deviation of the averaged measurements.

With `[Cl][Fe]([Cl])[Cl]` [iron(III) chloride], the residual bioluminescent signal is, setting by setting: under setting [1], 15.5 ± 8.2%; under setting [2], 1.32 ± 0.63%; under setting [3], 1.09 ± 0.62%; under setting [4], 0.712 ± 0.4%; under setting [5], 1.9 ± 1.9%; under setting [6], 0.29 ± 0.046%.
`O=C([O-])[O-].[K+].[K+]` [potassium carbonate]: the residual bioluminescent signal under setting [1] was determined as 84.3 ± 17%; the residual bioluminescent signal under setting [2] stood at 81.3 ± 3%; the residual bioluminescent signal under setting [3] was determined as 83.9 ± 16%; the residual bioluminescent signal under setting [4] worked out at 85.8 ± 6.4%; the residual bioluminescent signal under setting [5] was 67.9 ± 15%; the residual bioluminescent signal under setting [6] was 49.2 ± 8.7%.
Turning to `O.O.O.O.O.O.O.O=S(=O)([O-])[O-].[Mg+2]` [magnesium sulfate], the residual bioluminescent signal turned out to be 78.3 ± 4.9% under setting [1]; 71.5 ± 6.5% under setting [2]; 77.4 ± 17% under setting [3]; 68 ± 5.2% under setting [4]; 55.5 ± 13% under setting [5]; 47.7 ± 6.9% under setting [6].
`[Cl][Fe][Cl]` [iron(II) chloride]: the residual bioluminescent signal is 28.9 ± 6.8% under setting [1]; 108 ± 1.6% under setting [2]; 1.76 ± 0.23% under setting [3]; 0.343 ± 0.046% under setting [4]; 0.814 ± 0.7% under setting [5]; 0.369 ± 0.091% under setting [6].
